# Screening results (PubChem)
# DAGLB inh: diacylglycerol lipase beta (human) inhibition; Q8NCG7; HEK293T DAGLB membrane lysate, EnzChek fluorogenic substrate; inhibition, % at 5.17 µM; 0.059% of 340,000 active; AID 504411; in the data active means inhibition above about 34%;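 further: 0% = enzyme with vehicle and 100% = wells lacking enzyme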
# PAFAH1B3 FP inh: blocks human PAF acetylhydrolase 1B catalytic subunit 3. Q15102. recombinant PAFAH1B3, FP-rhodamine probe, fluorescence polarization. inhibition, % at 3.39 µM. 0.28% of 340,000 active. AID 492972;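 active means inhibition above the screen-wide average of all tested compounds plus 3 SD, cut at about 25% in these data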;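 further: 0% = enzyme with DMSO only and 100% = wells lacking PAFAH1B3 protein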
# Target sequence (Q15102 whole entry, looked up): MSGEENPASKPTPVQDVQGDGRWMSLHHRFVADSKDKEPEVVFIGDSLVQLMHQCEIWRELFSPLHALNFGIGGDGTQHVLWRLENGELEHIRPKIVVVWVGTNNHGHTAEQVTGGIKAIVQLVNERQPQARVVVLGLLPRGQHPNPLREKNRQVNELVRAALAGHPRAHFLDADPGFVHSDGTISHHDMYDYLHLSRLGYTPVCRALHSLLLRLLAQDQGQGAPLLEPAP
# HTRA1 inhibitor: HTRA1 (human) protease inhibition. inhibition, % at 5.96 µM. Q92743. recombinant HTRA1, FP-rhodamine activity-based probe, fluorescence polarization. AID 504803. 0.5% of 340,000 active; in the data active means inhibition above about 36%;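 further: 0% = enzyme with DMSO and 100% = wells lacking enzyme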
# PAFAH2 inh: PAFAH2 (human) inhibition; Q99487; recombinant PAFAH2, FP-rhodamine activity probe, fluorescence polarization; inhibition, % at 3.39 µM; 0.99% of 340,000 active;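 active means inhibition above the mean over all tested compounds plus 3 SD, cut at about 30% in these data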;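 further: inhibitors block probe labeling of enzyme so polarization drops; 0% = enzyme with DMSO and 100% = wells lacking PAFAH2 protein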
# pPAFAH FP inh: inhibitors of human plasma PAF acetylhydrolase (pPAFAH). 1.5% of 330,000 active. recombinant pPAFAH, FP-rhodamine probe fluorescence polarization. inhibition, % at 3.39 µM. Q13093;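 active means inhibition above the mean inhibition across the screen plus 3 SD, cut at about 25% in these data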;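 further: inhibitors block binding of the rhodamine activity-based probe so polarization drops; 0% = enzyme with DMSO and 100% = wells lacking pPAFAH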
# PAFAH1B2 FP inh: PAFAH1B2 (human) inhibition | recombinant PAFAH1B2, FP-rhodamine activity probe, fluorescence polarization | AID 492953 | 1.2% of 340,000 active | inhibition, % at 3.39 µM;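 active means inhibition above the mean of all tested compounds plus 3 SD, cut at about 24% in these data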;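 further: 0% = enzyme with DMSO and 100% = wells lacking PAFAH1B2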
# Target sequence (P68402 whole entry, looked up): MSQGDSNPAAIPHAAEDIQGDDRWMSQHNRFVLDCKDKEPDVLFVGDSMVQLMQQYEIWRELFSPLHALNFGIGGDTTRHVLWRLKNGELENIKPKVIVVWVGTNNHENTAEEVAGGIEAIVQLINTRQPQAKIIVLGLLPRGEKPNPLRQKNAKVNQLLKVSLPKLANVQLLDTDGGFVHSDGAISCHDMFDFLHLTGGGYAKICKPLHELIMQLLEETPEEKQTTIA
# pPAFAH FP conf: confirmation of human plasma PAF acetylhydrolase (pPAFAH) inhibitors | shares compounds with pPAFAH FP inh | recombinant pPAFAH, FP-Rh probe fluorescence polarization | inhibition, % at 3.39 µM | 72% of 2,300 active | AID 463230;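 active means mean inhibition of the triplicate above the hit cutoff set for the earlier primary screen, cut at about 25% in these data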;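 further: 0% = enzyme with DMSO and 100% = wells lacking pPAFAH enzyme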
# Starred values were filed as active, the others as inactive; . = no result given. Only some compounds are listed: those with a hit (about 2.8% of all), similar ones and a draw of the others.
SMILES,DAGLB inh,PAFAH1B3 FP inh,HTRA1 inhibitor,PAFAH2 inh,pPAFAH FP inh,PAFAH1B2 FP inh,pPAFAH FP conf
Cc1cc(C)n(Cc2ccc(C(=O)N/N=C/c3ccc(-c4ccc([N+](=O)[O-])cc4)o3)o2)n1,-0.9,4.9,4.8,37.7*,52.1*,-2.1,46.7*
O=C(Nc1nc2c(s1)CN(Cc1ccccc1)CC2)c1c(F)cccc1F,1.8,-0.7,-16.5,-7.4,62.0*,-3.8,2.3
Cc1cccc(-n2cc(-c3ccccc3)c3c(NN4CCOCC4)ncnc32)c1,-5.5,-2.6,-1.7,-0.6,74.6*,-0.3,12.5
CC1=CN2C(=N)/C(=C/c3ccc([N+](=O)[O-])o3)C(=O)N=C2S1,3.1,-10.3,18.7,8.5,43.7*,-2.2,29.6*
COc1cccc(-c2nc(CS(=O)CC(=O)NC3CCCCC3)c(C)o2)c1 (stereo not given),-1.2,2.6,-2.3,5.8,-5.0,1.6,.
O=C(Nn1cnnc1)c1cc(-c2ccccn2)nc2ccccc12,0.8,10.6,1.1,1.2,-0.4,2.1,.
O=C1NC(=O)C2(CCCC2C(=O)O)N1 (stereo not given),-2.9,0.5,4.3,3.2,.,7.5,.
O=C(N/N=C/c1ccncc1)c1ccc2c(c1)OCO2,-0.8,5.0,9.1,9.1,41.5*,2.0,-4.1
Cc1ccc(/C=C2/SC(=S)N(C3CCCCC3)C2=O)o1,6.6,-2.8,25.2,11.0,37.4*,-1.2,11.0
O=S(=O)(Nc1ccc2c(c1)nc1n2CCN(Cc2ccccc2)C1)c1ccc(Cl)cc1,-0.1,-3.1,-16.0,4.2,38.4*,32.8*,7.0
Cc1cc(C(=O)N/N=C/c2ccc([N+](=O)[O-])o2)c(C)o1,-1.0,8.3,10.9,1.2,41.6*,-1.2,6.7
COc1ccc(NC(=O)CSc2nc3nc(C)cc(C)c3c(=O)[nH]2)cc1,1.7,0.9,-2.9,-0.6,69.3*,4.3,1.7
O=C(c1cc(-c2ccc(Cl)cc2Cl)on1)N1CCCCCC1,-10.7,7.0,-3.9,7.0,4.2,5.2,.
CCN(C[C@H]1N[C@@](CC)(C(=O)OC)[C@H]2C(=O)N(C)C(=O)[C@@H]12)S(=O)(=O)c1ccc(OC)cc1,0.8,1.0,-5.8,2.8,0.4,3.6,.
O=C(COC(=O)c1ncc(Cl)c(Cl)c1Cl)NC(=O)c1ccccc1,-0.9,2.7,0.5,5.4,1.9,4.4,.
O=c1c(-c2c(O)cc(O)c3c(=O)cc(-c4ccc(O)cc4)oc23)c(-c2ccc(O)cc2)oc2cc(O)cc(O)c12,3.3,43.9*,12.2,21.4,66.0*,17.0,68.4*
O=Cc1nc(-c2ccc(Cl)cc2)n2ccccc12,1.3,-5.4,0.9,4.0,70.7*,-2.0,4.4
CC(C)NC(=S)NNc1nc2ccccc2s1,1.6,3.5,-2.9,3.9,-6.8,0.4,.
O=C(O)c1cccc2c1-c1ccccc1/C2=N\Nc1ccccc1,4.8,-0.4,0.6,21.9,18.9,9.2,.
CSCC[C@H](N)C(=O)N1CCC(C(=O)N[C@H](C(=O)NCc2ccccc2F)C(C)C)CC1,-2.6,6.3,7.9,8.0,4.0,9.0,.
Cc1oc(-c2ccccc2F)nc1CS(=O)CC(=O)NCc1ccc(F)cc1 (stereo not given),-1.1,7.8,-0.9,4.6,0.3,5.7,.
O=C(CSc1nnc(SCc2ccccc2)s1)N/N=C/C=C/c1ccco1,7.3,5.0,-13.7,23.2,44.2*,-4.0,40.2*
COc1ccc(NC(=S)N2CCN(C(=O)c3ccco3)CC2)cc1OC,-2.0,4.1,2.5,-2.4,.,-0.1,.
COc1cc(CCc2ccccc2)c(C(=O)O)c(O)c1C/C=C(/C)CCC=C(C)C,13.6,9.9,-131.5,18.0,71.6*,22.6,58.7*
CCCCOC(=O)N1CCOCCOCCN(C(=O)OCCCC)CCOCCOCC1,-6.3,5.4,-0.1,1.5,35.1*,4.2,26.1*
O=C(O)c1cccc2c(-c3ccccc3)c(-c3ccccc3)[nH]c12,10.5,-1.9,-18.6,-4.3,52.2*,48.1*,46.4*
Cc1ccccc1-n1ccnc1SCC(=O)NCc1ccco1,2.6,3.5,5.9,-0.7,-3.7,5.0,.
O=C(Nc1nc(-c2ccco2)c(-c2ccco2)s1)c1c(F)cccc1Cl,10.0,8.1,26.3,23.9,48.2*,-0.1,16.0
